Results published in PubChem BioAssay AID777 (Sanford-Burnham Center for Chemical Genomics, 2007).
The whole screen tested about 96,000 compounds, of which about 19,000 (20%) were called active.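 The calls were made as follows: active = blocking of liver enzyme CYP2C9 beyond about 50% at 5 µM (limit read from the data); inactive = the rest.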 These entries were drawn from the full list.

Molecular target: Cytochrome P450 2C9 (Homo sapiens) (UniProt P11712)
Assay: blockers of cytochrome P450 2C9 activity – biochemical, luminescence, ADME assay, primary screen (AID 777)
Settings: CYP2C9 Supersomes, luciferin-H conversion, at 5 µM, stronger effect = higher value

Cytochrome P450 2C9 (Homo sapiens), sequence (P11712 whole entry, looked up): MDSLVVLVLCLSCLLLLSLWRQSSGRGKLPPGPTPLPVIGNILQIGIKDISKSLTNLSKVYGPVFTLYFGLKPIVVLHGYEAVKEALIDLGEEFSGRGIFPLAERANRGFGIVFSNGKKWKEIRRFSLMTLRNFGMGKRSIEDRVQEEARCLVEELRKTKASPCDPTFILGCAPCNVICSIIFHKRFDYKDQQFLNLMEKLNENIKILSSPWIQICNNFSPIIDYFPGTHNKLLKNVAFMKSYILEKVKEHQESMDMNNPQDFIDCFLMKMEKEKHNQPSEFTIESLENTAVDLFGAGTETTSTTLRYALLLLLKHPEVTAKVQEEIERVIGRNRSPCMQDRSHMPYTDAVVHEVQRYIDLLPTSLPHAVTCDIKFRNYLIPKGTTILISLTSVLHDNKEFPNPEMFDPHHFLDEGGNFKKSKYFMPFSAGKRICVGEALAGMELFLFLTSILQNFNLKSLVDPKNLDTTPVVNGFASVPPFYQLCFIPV

With c1ccc(-c2cn3cccnc3n2)cc1 as the molecule, how does the inhibition read?
Its inhibition is -1.3% (inactive).

Which inhibition does the source give for O=C1CCCC2=C1C(c1cccs1)n1nc(SCc3ccccc3)nc1N2 (stereo unspecified) here?
Its inhibition is -9.5% (inactive).

How did the inhibition turn out when Cc1ccnc(SCCn2c(Br)nc3c2c(=O)[nH]c(=O)n3C)n1 was run?
Its inhibition is -6.9% (inactive).

With COc1ccc(N2CCN(C(=O)CNC(=O)c3ccc(C(C)(C)C)cc3)CC2)cc1 as the molecule, how does the inhibition read?
Its inhibition is 22.1% (inactive).

How did the inhibition turn out when COc1ccccc1-c1cc(C(=O)NCCCn2ccnc2)no1 was run?
Its inhibition is -25.8% (inactive).

With CCOC(=O)N1CCN(C(c2cccnc2)c2ccc3cccnc3c2O)CC1 (stereo unspecified) as the molecule, how does the inhibition read?
The inhibition was 32.6% (inactive).

How did the inhibition turn out when Cc1ccc(OCC(=O)Nc2ccc(-c3nc4ncccc4o3)cc2)cc1 was run?
The inhibition was -6.6% (inactive).

Which inhibition does the source give for N#Cc1nc(N)nc(N(c2ccccc2)c2ccccc2)n1 here?
The inhibition was 19.9% (inactive).

COc1ccc(CCN(C)CCN2C(=O)c3ccccc3C2=O)cc1OC was tested. Which inhibition did it give?
The inhibition was -9.6% (inactive).

CC(C)CCNC(=O)CN(C(=O)Cn1nnc(-c2ccc(F)cc2)n1)C1CCCC1 was tested. Which inhibition did it give?
The inhibition was 17.3% (inactive).

Which inhibition does the source give for O=C(COc1cc(Cl)c(Cl)cc1Cl)NC(=O)NC1CCCC1 here?
Its inhibition is -13% (inactive).

CCOC(=O)Cc1csc(NC(NC(=O)OCC)(C(F)(F)F)C(F)(F)F)n1 was tested. Which inhibition did it give?
Its inhibition is 22.3% (inactive).

Which inhibition does the source give for Cc1ccc(C)c(S(=O)(=O)N2CC(=O)Nc3ccccc32)c1 here?
The inhibition was 12.1% (inactive).

How did the inhibition turn out when O=C(Nc1ccon1)c1sc2ccccc2c1Cl was run?
The inhibition was -23.1% (inactive).

Which inhibition does the source give for Cn1c2c(c(=O)n(C)c1=O)C(c1ccc(O)cc1)Nc1ccccc1O2 (stereo unspecified) here?
Its inhibition is 19.1% (inactive).

Which inhibition does the source give for CCOc1ccc(S(=O)(=O)NCC2CCCO2)cc1 (stereo unspecified) here?
Its inhibition is 7.4% (inactive).

For CC(=O)NC1(c2cccc(F)c2)CCN(CC(=O)NC(C)C)CC1, which inhibition is on record?
The inhibition was 4.1% (inactive).

O=C(CC(NS(=O)(=O)c1ccc(Cl)cc1)c1ccco1)NC1CCCC1 (stereo unspecified) was tested. Which inhibition did it give?
Its inhibition is 18.5% (inactive).

Which inhibition does the source give for O=S1(=O)CCN(Cc2ccccc2Cl)CC1 here?
The inhibition was 13.3% (inactive).

With Cc1ccc(S(=O)(=O)NCc2nc3ccccc3c(=O)n2N)cc1 as the molecule, how does the inhibition read?
The inhibition was -7.2% (inactive).

Which inhibition does the source give for Cc1ccc(C(=O)NCC2CCCO2)o1 (stereo unspecified) here?
Its inhibition is 2.8% (inactive).

For CCOc1ccc(-c2nnn(CC(=O)N3CCN(c4ccc(OC)cc4)CC3)n2)cc1OCC, which inhibition is on record?
Its inhibition is 1.7% (inactive).

How did the inhibition turn out when O=C(Nc1ncccn1)c1cccs1 was run?
The inhibition was -3.3% (inactive).

How did the inhibition turn out when O=C(CCn1c(SCC(=O)c2ccccc2)nc2ccccc2c1=O)NCc1ccc(F)cc1 was run?
Its inhibition is 91.5% (active).

NC(=O)C1(N2CCCCC2)CCN(C(=O)c2ccc(C#Cc3ccccc3)o2)CC1 was tested. Which inhibition did it give?
Its inhibition is 71.6% (active).

For COc1ccc(S(=O)(=O)N2CCOCC2)cc1C(=O)Nc1nc2ccccc2s1, which inhibition is on record?
Its inhibition is -3.9% (inactive).

CCOC(=O)c1cnc(SC)nc1Sc1ccc(Cl)cc1Cl was tested. Which inhibition did it give?
Its inhibition is 81.5% (active).

For Cc1c(C(=O)OC(C)C)sc(NC(=O)c2cccnc2)c1C#N, which inhibition is on record?
Its inhibition is 95.4% (active).

Which inhibition does the source give for COC(=O)c1ccc(/C=N\n2c(C)nnc2C)cc1 here?
The inhibition was -3.4% (inactive).

CCOC(=O)N1CCN(C(=O)c2nn(-c3ccc(C)cc3)c(=O)c3c2c2ccccc2n3C)CC1 was tested. Which inhibition did it give?
The inhibition was 8.8% (inactive).

For CCCn1c(=O)c2ccccc2n2c(SCC(=O)/C(C#N)=C(\C)N)nnc12, which inhibition is on record?
The inhibition was 14.3% (inactive).

With O=C(COc1ccc2c3c(c(=O)oc2c1)CCC3)NC1CCCCC1 as the molecule, how does the inhibition read?
Its inhibition is 73.7% (active).

CC1(C)Cc2c(sc3nc4n(c(=N)c23)CCCCC4)CO1 was tested. Which inhibition did it give?
Its inhibition is 3.2% (inactive).

CC(=O)Nc1nonc1-c1nc2ccccc2n1Cc1ccccn1 was tested. Which inhibition did it give?
The inhibition was 7.4% (inactive).

O=C(Nc1ccccc1[N+](=O)[O-])C1C(c2ccccc2)=C1c1ccccc1 was tested. Which inhibition did it give?
The inhibition was 18.8% (inactive).

CCCCc1nnc(NC(=O)CS(=O)(=O)Cc2ccccc2)s1 was tested. Which inhibition did it give?
The inhibition was 44.7% (inactive).

How did the inhibition turn out when Fc1ccc(-n2c(Cc3ccccc3)nnc2SCc2nc(-c3ccc(Cl)cc3)no2)cc1 was run?
The inhibition was 62.6% (active).

For O=C(NCc1cccnc1)c1cccnc1Sc1ccc(Cl)cc1, which inhibition is on record?
The inhibition was 39.9% (inactive).

O=C(NCc1ccco1)C1CCCN(S(=O)(=O)c2cccc3nonc23)C1 (stereo unspecified) was tested. Which inhibition did it give?
The inhibition was 2.8% (inactive).

Cn1c(SCC(=O)Nc2cccc(NC(=O)c3cccs3)c2)nnc1-c1ccncc1 was tested. Which inhibition did it give?
Its inhibition is 89.8% (active).

How did the inhibition turn out when c1cnn(-c2cc(N3CCOCC3)ncn2)c1 was run?
The inhibition was -3.4% (inactive).

Which inhibition does the source give for CCC(c1nnnn1C1CCCC1)N1CCN(C(=O)c2ccco2)CC1 (stereo unspecified) here?
The inhibition was 84.4% (active).

For COc1ccccc1N1CC(O)=C(c2nc3ccccc3s2)C1=N, which inhibition is on record?
Its inhibition is 26.8% (inactive).

NC(=NC(=O)c1ccccc1)C1=C(O)CCC1=O was tested. Which inhibition did it give?
The inhibition was 0% (inactive).

For COc1ccc(N2CCN(C(=O)CCc3nc(-c4ccc(C)cc4)no3)CC2)cc1, which inhibition is on record?
The inhibition was 51.2% (active).

How did the inhibition turn out when O=C1C2C3C=CC(C4CC34)C2C(=O)N1/N=C/c1ccc(-c2ccccc2[N+](=O)[O-])o1 (stereo unspecified) was run?
Its inhibition is 36.8% (inactive).

With CN(C(=O)CSc1nnc(N)s1)c1c(N)n(Cc2ccccc2)c(=O)[nH]c1=O as the molecule, how does the inhibition read?
The inhibition was -12.4% (inactive).

CCOc1ccc(NC(=O)C2CC(=O)N=C(N)S2)cc1 (stereo unspecified) was tested. Which inhibition did it give?
Its inhibition is -2.4% (inactive).

For NC(=O)COc1ccc2c3c(c(=O)oc2c1)CCCCC3, which inhibition is on record?
The inhibition was -7.4% (inactive).

For Cc1ccc(C)n1C(Cc1ccccc1)C(=O)O (stereo unspecified), which inhibition is on record?
Its inhibition is 28.3% (inactive).

Cc1nnc(SCC(=O)Nn2cnnc2)s1 was tested. Which inhibition did it give?
The inhibition was 29.8% (inactive).

For CCN(CC)S(=O)(=O)c1ccc(N2CCOCC2)c(C(=O)O)c1, which inhibition is on record?
Its inhibition is 19.3% (inactive).

With O=C1c2ccncc2C(=O)N1C1CCCCC1 as the molecule, how does the inhibition read?
The inhibition was 12.5% (inactive).

Cc1ccc(F)cc1NC(=O)c1cccc(N(C)C)c1 was tested. Which inhibition did it give?
Its inhibition is -1.6% (inactive).

Which inhibition does the source give for COc1cccc(-n2c(Cc3cc(=O)[nH]c(=O)[nH]3)nnc2SCC(=O)Nc2ccccc2)c1 here?
The inhibition was -48.2% (inactive).

With CCOC(=O)N1CCN(C(=O)CNC(=O)Cc2ccc(Cl)cc2)CC1 as the molecule, how does the inhibition read?
Its inhibition is 10.1% (inactive).

For O=C(CCn1c(=O)[nH]c2ccccc2c1=O)NCCCN1CCN(c2cccc(Cl)c2)CC1, which inhibition is on record?
The inhibition was 29.1% (inactive).

CCOc1ccccc1NC(=O)Nc1cc(OC)ccc1OC was tested. Which inhibition did it give?
Its inhibition is 4.9% (inactive).

With CCOc1ccc(C(C)C)cc1S(=O)(=O)n1nc(C)cc1C as the molecule, how does the inhibition read?
Its inhibition is 91.3% (active).

With COC(=O)c1sccc1NC(=O)CSc1ccccc1NS(=O)(=O)c1cc(Cl)ccc1Cl as the molecule, how does the inhibition read?
Its inhibition is 84.2% (active).

O=S(=O)(Nc1ccc2nc(-c3ccco3)[nH]c2c1)c1ccccc1 was tested. Which inhibition did it give?
Its inhibition is 85.2% (active).
